Article PMC7862700, “An all-to-all approach to the identification of sequence-specific readers for epigenetic DNA modifications on cytosine”

Key:
Assay in all cases: DAPPL (digital affinity profiling via proximity ligation, sequencing); 10 mM Tris-HCl pH 7.5, 50 mM NaCl, 1 mM DTT, 4% glycerol, room temperature, 30 min; GST-TFs on glutathione beads, 16-mer random dsDNA library, 0.1% formaldehyde crosslink after washing; high values mean tight binding
[1] = molecular target: T1, FLI1 (Homo sapiens, UniProt Q01543 1-452); details: protein: recombinant; tags: N-terminal GST; dsDNA, one strand shown
T1 sequence: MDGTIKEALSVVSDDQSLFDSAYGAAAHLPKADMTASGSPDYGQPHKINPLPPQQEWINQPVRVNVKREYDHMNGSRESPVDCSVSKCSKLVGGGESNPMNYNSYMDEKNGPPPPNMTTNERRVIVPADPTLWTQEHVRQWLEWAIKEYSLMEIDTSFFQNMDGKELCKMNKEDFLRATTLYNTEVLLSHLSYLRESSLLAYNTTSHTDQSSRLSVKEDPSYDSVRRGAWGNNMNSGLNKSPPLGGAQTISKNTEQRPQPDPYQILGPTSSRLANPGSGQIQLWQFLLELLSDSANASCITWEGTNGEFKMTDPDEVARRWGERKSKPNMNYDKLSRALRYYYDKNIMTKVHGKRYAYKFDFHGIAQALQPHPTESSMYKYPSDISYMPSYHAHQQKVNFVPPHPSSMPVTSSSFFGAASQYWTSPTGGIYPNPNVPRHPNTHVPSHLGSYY
How it was run: (§1)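 The binding signal reported is, for every hexamer, its read frequency for a factor over its read frequency for the tag-only sample. Reads came from pools of yeast-expressed, GST-fused human transcription factors on glutathione beads, barcoded with DNA and mixed with that sample, which were incubated with 200 nmole of a random double-stranded 16-mer DNA library in Tris/NaCl/DTT/glycerol buffer at room temperature for 30 min. After washing, the pools were crosslinked with 0.1% formaldehyde, proximity-ligated with BsaI/T4 ligase for 1 h at 37 °C, PCR-amplified and sequenced on an Illumina NextSeq500.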

[2] = molecular target: T2, ELK1 (Homo sapiens, UniProt P19419 1-428); details: protein: recombinant; tags: N-terminal GST; dsDNA, one strand shown
T2 sequence: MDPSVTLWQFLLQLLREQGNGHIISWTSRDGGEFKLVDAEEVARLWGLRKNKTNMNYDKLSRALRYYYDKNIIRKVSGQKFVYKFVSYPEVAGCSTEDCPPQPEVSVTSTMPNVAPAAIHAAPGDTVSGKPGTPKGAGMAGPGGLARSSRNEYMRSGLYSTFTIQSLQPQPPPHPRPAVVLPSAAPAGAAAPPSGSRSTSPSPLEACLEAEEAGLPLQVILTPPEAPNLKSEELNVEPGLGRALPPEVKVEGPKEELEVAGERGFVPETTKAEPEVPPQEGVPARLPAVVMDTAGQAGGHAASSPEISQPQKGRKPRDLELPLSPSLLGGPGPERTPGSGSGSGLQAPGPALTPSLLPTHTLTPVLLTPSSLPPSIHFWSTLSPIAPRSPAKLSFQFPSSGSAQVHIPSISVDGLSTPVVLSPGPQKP
How it was run: as §1

[3] = molecular target: T3, GABPA (Homo sapiens, UniProt Q06546 1-454); details: protein: recombinant; tags: N-terminal GST; dsDNA, one strand shown
T3 sequence: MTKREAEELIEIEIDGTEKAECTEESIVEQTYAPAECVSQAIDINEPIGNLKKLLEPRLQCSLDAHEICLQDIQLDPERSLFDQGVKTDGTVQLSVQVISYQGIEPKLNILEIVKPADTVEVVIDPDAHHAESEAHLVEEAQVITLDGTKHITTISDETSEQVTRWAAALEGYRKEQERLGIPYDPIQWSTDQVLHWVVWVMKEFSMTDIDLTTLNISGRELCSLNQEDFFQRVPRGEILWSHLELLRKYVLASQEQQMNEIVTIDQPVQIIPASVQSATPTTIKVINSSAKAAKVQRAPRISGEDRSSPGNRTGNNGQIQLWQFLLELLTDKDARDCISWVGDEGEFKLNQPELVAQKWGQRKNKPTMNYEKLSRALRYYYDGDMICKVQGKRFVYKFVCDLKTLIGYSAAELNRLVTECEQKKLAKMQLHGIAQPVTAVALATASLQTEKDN
How it was run: as §1

[4] = molecular target: T4, ERG (Homo sapiens, UniProt P11308 1-479); details: protein: recombinant; tags: N-terminal GST; dsDNA, one strand shown
T4 sequence: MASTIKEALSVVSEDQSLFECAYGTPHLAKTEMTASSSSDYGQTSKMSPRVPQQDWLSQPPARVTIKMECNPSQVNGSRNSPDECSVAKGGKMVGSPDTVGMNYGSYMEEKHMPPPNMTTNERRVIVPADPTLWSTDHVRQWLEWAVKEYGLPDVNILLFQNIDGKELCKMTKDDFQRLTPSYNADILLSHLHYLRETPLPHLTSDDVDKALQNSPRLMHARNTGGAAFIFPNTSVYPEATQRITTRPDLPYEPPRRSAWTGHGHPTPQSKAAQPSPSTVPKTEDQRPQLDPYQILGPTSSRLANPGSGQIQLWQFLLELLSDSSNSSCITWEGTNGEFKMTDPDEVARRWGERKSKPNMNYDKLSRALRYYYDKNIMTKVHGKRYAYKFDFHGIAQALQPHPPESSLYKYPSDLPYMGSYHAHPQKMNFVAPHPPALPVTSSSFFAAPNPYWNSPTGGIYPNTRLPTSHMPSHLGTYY
How it was run: as §1

[5] = molecular target: ELF1 (Homo sapiens, UniProt P32519 1-619); details: protein: recombinant; tags: N-terminal GST; dsDNA, one strand shown
How it was run: as §1

[6] = molecular target: T5, EHF (Homo sapiens, UniProt Q9NZC4 1-300); details: protein: recombinant; tags: N-terminal GST; dsDNA, one strand shown
T5 sequence: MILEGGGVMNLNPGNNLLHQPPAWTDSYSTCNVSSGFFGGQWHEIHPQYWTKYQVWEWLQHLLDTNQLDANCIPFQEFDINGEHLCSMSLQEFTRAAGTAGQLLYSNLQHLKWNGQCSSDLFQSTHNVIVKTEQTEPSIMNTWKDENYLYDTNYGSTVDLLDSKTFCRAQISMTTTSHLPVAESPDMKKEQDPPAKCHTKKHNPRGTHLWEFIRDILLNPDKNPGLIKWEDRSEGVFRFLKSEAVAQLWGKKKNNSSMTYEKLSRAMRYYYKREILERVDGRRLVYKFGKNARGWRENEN
How it was run: as §1

[7] = molecular target: SPI1 (Homo sapiens, UniProt P17947 1-270); details: protein: recombinant; tags: N-terminal GST; dsDNA, one strand shown
How it was run: as §1

[8] = molecular target: SPIB (Homo sapiens, UniProt Q01892 1-262); details: protein: recombinant; tags: N-terminal GST; dsDNA, one strand shown
How it was run: as §1

[9] = molecular target: T6, ELK3 (Homo sapiens, UniProt P41970 1-407); details: protein: recombinant; tags: N-terminal GST; dsDNA, one strand shown
T6 sequence: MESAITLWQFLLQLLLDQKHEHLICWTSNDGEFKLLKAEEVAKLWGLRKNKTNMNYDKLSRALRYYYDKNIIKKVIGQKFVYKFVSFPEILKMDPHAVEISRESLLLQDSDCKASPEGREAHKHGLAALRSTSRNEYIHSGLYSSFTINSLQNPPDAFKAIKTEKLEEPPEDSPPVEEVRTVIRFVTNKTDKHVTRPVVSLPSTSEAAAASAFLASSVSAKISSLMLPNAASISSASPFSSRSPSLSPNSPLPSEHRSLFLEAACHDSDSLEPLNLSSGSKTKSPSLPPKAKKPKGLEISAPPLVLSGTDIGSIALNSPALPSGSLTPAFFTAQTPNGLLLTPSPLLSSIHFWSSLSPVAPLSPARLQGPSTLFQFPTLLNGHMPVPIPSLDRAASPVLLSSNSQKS
How it was run: as §1

[10] = molecular target: T7, FEV (Homo sapiens, UniProt Q99581 1-238); details: protein: recombinant; tags: N-terminal GST; dsDNA, one strand shown
T7 sequence: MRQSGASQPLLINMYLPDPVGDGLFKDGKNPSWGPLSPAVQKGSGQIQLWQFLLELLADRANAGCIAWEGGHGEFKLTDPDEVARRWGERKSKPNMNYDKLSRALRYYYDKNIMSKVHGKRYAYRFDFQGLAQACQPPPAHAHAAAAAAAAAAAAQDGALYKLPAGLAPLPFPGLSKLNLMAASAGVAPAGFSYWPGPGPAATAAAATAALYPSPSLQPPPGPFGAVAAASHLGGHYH
How it was run: as §1

[11] = molecular target: ETV5 (Homo sapiens, UniProt P41161 1-510); details: protein: recombinant; tags: N-terminal GST; dsDNA, one strand shown
How it was run: as §1

[12] = molecular target: HSF1 (Homo sapiens, UniProt Q00613 1-529); details: protein: recombinant; tags: N-terminal GST; chain copies: 3; dsDNA, one strand shown
How it was run: as §1

[13] = molecular target: ELF4 (Homo sapiens, UniProt Q99607 1-663); details: protein: recombinant; tags: N-terminal GST; dsDNA, one strand shown
How it was run: as §1

[14] = molecular target: T8, ELK4 (Homo sapiens, UniProt P28324-2 1-405); details: protein: recombinant; tags: N-terminal GST; dsDNA, one strand shown
T8 sequence: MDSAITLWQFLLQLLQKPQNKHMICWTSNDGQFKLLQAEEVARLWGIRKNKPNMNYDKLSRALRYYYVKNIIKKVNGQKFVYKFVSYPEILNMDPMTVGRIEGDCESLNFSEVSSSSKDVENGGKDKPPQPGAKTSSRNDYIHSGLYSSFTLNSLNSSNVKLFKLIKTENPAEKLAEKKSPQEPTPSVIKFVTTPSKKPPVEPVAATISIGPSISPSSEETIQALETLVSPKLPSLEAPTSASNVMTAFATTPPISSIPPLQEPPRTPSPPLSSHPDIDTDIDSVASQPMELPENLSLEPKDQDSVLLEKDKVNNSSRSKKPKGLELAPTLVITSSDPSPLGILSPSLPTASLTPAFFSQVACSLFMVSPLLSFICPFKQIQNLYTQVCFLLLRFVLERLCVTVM
How it was run: as §1

[15] = molecular target: T9, ETV2 (Homo sapiens, UniProt O00321 1-342); details: protein: recombinant; tags: N-terminal GST; dsDNA, one strand shown
T9 sequence: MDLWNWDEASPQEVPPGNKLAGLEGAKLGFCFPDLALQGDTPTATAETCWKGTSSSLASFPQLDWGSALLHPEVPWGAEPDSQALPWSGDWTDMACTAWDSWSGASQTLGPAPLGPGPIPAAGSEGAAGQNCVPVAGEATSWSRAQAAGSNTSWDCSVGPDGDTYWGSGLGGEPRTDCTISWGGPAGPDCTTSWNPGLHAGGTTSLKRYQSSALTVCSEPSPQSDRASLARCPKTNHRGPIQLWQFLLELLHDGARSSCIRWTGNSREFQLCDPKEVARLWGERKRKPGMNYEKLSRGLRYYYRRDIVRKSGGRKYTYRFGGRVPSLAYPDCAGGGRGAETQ
How it was run: as §1

[16] = molecular target: T10, ELF3 (Homo sapiens, UniProt P78545 1-371); details: protein: recombinant; tags: N-terminal GST; dsDNA, one strand shown
T10 sequence: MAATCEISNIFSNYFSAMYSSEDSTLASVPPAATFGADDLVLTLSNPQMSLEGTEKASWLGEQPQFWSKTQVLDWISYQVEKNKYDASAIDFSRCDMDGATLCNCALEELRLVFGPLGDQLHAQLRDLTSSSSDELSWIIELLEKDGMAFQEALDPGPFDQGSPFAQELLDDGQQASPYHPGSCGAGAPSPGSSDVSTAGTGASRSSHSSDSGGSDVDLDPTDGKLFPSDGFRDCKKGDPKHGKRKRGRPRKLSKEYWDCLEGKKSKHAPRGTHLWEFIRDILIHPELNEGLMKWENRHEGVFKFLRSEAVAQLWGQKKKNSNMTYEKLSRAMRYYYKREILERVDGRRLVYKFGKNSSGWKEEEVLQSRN
How it was run: as §1

[17] = molecular target: CRX (Homo sapiens, UniProt O43186 1-299); details: protein: recombinant; tags: N-terminal GST; dsDNA, one strand shown
How it was run: as §1

[18] = molecular target: ETV1 (Homo sapiens, UniProt P50549 1-477); details: protein: recombinant; tags: N-terminal GST; dsDNA, one strand shown
How it was run: as §1

Chain of HSF1 (Q00613 whole entry): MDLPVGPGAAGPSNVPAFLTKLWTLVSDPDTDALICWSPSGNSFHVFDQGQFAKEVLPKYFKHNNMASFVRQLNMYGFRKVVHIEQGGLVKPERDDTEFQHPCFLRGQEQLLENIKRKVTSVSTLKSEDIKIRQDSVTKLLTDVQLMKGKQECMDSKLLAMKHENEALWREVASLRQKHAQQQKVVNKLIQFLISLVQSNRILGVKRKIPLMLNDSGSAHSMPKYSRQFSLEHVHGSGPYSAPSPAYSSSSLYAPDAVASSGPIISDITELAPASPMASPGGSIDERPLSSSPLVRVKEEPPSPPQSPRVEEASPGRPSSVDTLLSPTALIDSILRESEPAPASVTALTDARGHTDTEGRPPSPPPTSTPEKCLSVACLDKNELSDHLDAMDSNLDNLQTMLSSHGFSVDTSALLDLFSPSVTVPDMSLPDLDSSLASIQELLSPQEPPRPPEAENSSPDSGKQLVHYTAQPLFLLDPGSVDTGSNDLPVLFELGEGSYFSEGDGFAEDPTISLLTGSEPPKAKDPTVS
Chain of ETV5 (P41161 whole entry): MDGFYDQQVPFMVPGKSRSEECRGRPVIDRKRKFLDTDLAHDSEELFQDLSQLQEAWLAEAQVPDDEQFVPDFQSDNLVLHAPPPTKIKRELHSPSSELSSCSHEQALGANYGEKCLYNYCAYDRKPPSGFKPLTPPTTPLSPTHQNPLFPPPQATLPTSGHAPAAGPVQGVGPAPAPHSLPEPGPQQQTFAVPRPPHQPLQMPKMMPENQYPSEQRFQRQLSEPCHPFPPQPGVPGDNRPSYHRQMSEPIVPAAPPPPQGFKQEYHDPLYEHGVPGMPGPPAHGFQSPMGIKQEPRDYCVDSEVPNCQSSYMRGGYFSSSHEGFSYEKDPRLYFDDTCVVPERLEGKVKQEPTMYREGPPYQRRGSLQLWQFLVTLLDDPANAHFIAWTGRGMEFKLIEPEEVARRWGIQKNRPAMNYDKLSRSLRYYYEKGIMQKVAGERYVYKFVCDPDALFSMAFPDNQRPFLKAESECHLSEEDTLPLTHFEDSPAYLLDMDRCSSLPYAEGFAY
Chain of ETV1 (P50549 whole entry): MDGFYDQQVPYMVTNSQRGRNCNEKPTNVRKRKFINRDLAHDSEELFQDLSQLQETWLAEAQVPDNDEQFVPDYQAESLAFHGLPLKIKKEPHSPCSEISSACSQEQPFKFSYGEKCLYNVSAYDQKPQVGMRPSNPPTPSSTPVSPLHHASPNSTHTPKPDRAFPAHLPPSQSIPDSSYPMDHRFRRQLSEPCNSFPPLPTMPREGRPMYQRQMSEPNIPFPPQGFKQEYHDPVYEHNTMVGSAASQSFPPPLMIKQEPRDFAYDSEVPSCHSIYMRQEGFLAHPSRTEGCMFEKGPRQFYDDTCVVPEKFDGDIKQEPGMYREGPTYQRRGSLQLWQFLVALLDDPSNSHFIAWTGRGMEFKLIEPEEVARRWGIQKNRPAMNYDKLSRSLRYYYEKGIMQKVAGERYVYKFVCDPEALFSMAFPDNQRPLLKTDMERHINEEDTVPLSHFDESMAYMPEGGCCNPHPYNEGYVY
Chain of ELF1 (P32519 whole entry): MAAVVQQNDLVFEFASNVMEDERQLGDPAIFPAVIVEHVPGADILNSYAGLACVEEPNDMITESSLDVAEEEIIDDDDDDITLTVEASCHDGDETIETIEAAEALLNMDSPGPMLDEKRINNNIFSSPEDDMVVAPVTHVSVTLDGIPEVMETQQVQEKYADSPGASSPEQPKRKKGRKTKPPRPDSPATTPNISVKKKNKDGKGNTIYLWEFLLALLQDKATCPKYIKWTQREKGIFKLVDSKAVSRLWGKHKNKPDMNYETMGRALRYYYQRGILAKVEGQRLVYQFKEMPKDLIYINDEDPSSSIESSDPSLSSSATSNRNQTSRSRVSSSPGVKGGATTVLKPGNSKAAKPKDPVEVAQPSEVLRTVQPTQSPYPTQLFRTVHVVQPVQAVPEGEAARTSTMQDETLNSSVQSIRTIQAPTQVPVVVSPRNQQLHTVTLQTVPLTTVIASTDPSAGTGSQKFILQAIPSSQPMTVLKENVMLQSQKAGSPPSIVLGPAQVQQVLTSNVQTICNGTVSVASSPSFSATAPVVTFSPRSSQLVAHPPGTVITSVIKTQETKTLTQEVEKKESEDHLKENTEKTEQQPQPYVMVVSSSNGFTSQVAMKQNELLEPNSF
Chain of SPIB (Q01892 whole entry): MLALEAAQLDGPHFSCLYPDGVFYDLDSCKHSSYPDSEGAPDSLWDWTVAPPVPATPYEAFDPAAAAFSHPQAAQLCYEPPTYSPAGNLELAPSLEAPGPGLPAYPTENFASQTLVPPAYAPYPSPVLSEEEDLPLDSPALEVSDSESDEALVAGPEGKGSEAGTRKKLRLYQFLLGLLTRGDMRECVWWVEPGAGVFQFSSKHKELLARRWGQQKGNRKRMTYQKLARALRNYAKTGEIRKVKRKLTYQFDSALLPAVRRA
Chain of CRX (O43186 whole entry): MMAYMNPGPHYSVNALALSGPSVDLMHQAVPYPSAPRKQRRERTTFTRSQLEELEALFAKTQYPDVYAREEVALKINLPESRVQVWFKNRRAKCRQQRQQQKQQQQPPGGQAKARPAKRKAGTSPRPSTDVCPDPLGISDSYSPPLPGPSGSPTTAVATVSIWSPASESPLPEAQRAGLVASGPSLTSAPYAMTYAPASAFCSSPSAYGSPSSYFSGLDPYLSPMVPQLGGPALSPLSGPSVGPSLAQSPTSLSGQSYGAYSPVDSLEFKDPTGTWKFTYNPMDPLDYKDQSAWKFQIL
Chain of ELF4 (Q99607 whole entry): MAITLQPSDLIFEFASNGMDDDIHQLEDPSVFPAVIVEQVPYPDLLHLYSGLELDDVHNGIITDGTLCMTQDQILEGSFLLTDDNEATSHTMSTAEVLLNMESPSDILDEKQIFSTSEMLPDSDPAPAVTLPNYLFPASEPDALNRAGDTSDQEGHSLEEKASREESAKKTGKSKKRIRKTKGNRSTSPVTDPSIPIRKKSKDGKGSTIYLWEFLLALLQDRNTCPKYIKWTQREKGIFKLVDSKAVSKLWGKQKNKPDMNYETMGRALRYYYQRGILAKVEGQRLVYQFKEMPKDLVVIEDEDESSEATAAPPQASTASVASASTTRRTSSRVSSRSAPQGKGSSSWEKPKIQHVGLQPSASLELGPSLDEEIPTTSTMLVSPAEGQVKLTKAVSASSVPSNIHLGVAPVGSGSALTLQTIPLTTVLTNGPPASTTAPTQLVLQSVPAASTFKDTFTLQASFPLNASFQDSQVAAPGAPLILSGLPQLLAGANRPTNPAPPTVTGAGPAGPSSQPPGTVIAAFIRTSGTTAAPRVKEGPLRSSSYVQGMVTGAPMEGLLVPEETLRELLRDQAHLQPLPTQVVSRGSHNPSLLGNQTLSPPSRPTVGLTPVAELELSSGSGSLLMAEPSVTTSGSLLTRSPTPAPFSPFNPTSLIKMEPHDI

Sequence | binding signal [1] | binding signal [2] | binding signal [3] | binding signal [4] | binding signal [5] | binding signal [6] | binding signal [7] | binding signal [8] | binding signal [9] | binding signal [10] | binding signal [11] | binding signal [12] | binding signal [13] | binding signal [14] | binding signal [15] | binding signal [16] | binding signal [17] | binding signal [18]
TTACGC | 1.15 fold enrichment (6-mer frequency, TF over GST control) | 1.06 fold enrichment (6-mer frequency, TF over GST control) | 1.07 fold enrichment (6-mer frequency, TF over GST control) | 1.08 fold enrichment (6-mer frequency, TF over GST control) | 1.12 fold enrichment (6-mer frequency, TF over GST control) | 1.06 fold enrichment (6-mer frequency, TF over GST control) | 1.07 fold enrichment (6-mer frequency, TF over GST control) | 1.02 fold enrichment (6-mer frequency, TF over GST control) | 1.21 fold enrichment (6-mer frequency, TF over GST control) | 1.1 fold enrichment (6-mer frequency, TF over GST control) | 1.19 fold enrichment (6-mer frequency, TF over GST control) | 1.39 fold enrichment (6-mer frequency, TF over GST control) | 1.19 fold enrichment (6-mer frequency, TF over GST control) | 1.04 fold enrichment (6-mer frequency, TF over GST control) | 1.16 fold enrichment (6-mer frequency, TF over GST control) | 1.01 fold enrichment (6-mer frequency, TF over GST control) | 1.81 fold enrichment (6-mer frequency, TF over GST control) | 1.13 fold enrichment (6-mer frequency, TF over GST control)
TTAGGT | 1.11 fold enrichment (6-mer frequency, TF over GST control) | 1.12 fold enrichment (6-mer frequency, TF over GST control) | 1.2 fold enrichment (6-mer frequency, TF over GST control) | 1.08 fold enrichment (6-mer frequency, TF over GST control) | 1.03 fold enrichment (6-mer frequency, TF over GST control) | 1.1 fold enrichment (6-mer frequency, TF over GST control) | 1.02 fold enrichment (6-mer frequency, TF over GST control) | 1.12 fold enrichment (6-mer frequency, TF over GST control) | 1.17 fold enrichment (6-mer frequency, TF over GST control) |  | 1.12 fold enrichment (6-mer frequency, TF over GST control) | 1.28 fold enrichment (6-mer frequency, TF over GST control) | 1.08 fold enrichment (6-mer frequency, TF over GST control) | 1.26 fold enrichment (6-mer frequency, TF over GST control) | 1 fold enrichment (6-mer frequency, TF over GST control) | 1.15 fold enrichment (6-mer frequency, TF over GST control) | 1.82 fold enrichment (6-mer frequency, TF over GST control) | 1.04 fold enrichment (6-mer frequency, TF over GST control)
